An excerpt weighted towards active compounds, which were near 1.3% of everything screened.
PfHsp40 rescue: restores yeast growth despite PfHsp40 toxicity. S. cerevisiae expressing PfHsp40, growth rescue, ATP luminescence. growth rescue, % at 12.5 µM. 340,000 compounds, 0.68% hits; in the data active means growth rescue above about 28%, passing the limit was not always enough;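 further: yeast W303a lacking pdr1 and pdr3 grown in galactose medium; growth measured after three days at 30 °C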
Sa RN4220 lethal: S. aureus RN4220 growth inhibition. OD600, 16 h. inhibition, % (test concentration not listed). 330,000 compounds, 0.33% hits; in the data active means inhibition above about 85%;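 further: plate controls were untreated cells for no effect and reference antibiotic for full effect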
Mtb hypoxia rep: reduces hypoxia-regulated biosensor signal in M. tuberculosis; M. tuberculosis hypoxia-regulated fluorescent reporter, fluorescence; fluorescence inhibition, % (concentration not given with the values); 300,000 compounds, 0.1% hits; in the data active means fluorescence inhibition mostly above about 23%, no sharp cut-off; inactive means mostly below about 17%
MazEF act: increases E. coli MazEF RNase cleavage of RNA. FAM/BHQ RNA-DNA oligo cleavage fluorescence, 5 h. activation, % at 20 µM. 350,000 compounds, 0.32% hits; in the data active means activation above about 50%
Target sequence (P0AE70 whole entry, looked up): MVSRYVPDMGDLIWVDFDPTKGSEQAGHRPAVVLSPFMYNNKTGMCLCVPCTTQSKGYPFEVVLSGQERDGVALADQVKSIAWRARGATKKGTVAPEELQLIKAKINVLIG
ugtP null kill: kills S. aureus RN4220 lacking UgtP; S. aureus RN4220 ugtP deletion, OD600 growth, 16 h; AID 1259309; growth inhibition, % (test concentration not listed); 330,000 compounds, 0.54% hits; in the data active means growth inhibition above about 68%;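 further: plate controls were untreated wells for no effect and antibiotic for full effect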
TcdB inh: blocks C. difficile toxin B glycohydrolase activity; P18177; TcdB glycohydrolase enzymatic assay, plate reader; inhibition, % at 9.99 µM; 350,000 compounds, 0.24% hits; in the data active means inhibition above about 10%
An asterisk follows results filed as active; ? = inconclusive; . = no result given; + = active, no number.

SMILES | PfHsp40 rescue | Sa RN4220 lethal | Mtb hypoxia rep | MazEF act | ugtP null kill | TcdB inh
O=C(CNC(=O)C1COc2ccccc2O1)NN=Cc1ccc(O)cc1O (configuration not stated) | . | 0.7 | -3.0 | . | 4.6 | .
C[C@@H]1CN([C@H](C)CO)C(=O)c2cc(NC(=O)CCN3CCOCC3)ccc2O[C@H]1CN(C)C(=O)Nc1ccc(F)cc1 | . | . | . | . | . | 0.1
COC(=O)c1cccc(N2CCCC2=O)c1 | -0.9 | 3.5 | 3.4 | 5.7 | 9.6 | 0.1
CCOC(=O)c1cnc(-n2nc(C)cc2C)nc1NCCc1ccccc1 | 65.1* | 10.3 | . | 4.1 | -7.0 | .
Cc1cccc(NC(=S)N=Nc2c(O)n(CN3CCOCC3)c3ccccc23)c1C | -0.5 | 10.0 | 1.6 | 10.1 | -21.3 | .
Oc1[nH]c2ccccc2c1N=Nc1ccccc1F | -1.3 | 0.6 | 10.9 | + | -18.1 | 1.5
COc1ccc(C2CC(c3ccc(Cl)cc3)Nc3nc(NC(=O)c4ccco4)nn32)cc1 (configuration not stated) | 0.5 | 2.3 | . | 160.1* | -8.6 | .
CC1(C(=O)N2CC3(CC(c4cccc(NC(=O)CC(c5ccccc5)c5ccccc5)c4)=NO3)CC2C(N)=O)CC1 (configuration not stated) | . | 1.1 | 3.5 | . | 0.0 | .
COc1ccc(C(=O)NNC(=S)NC(=O)/C=C/c2cccs2)cc1 | 74.0* | 49.8 | -14.5 | -10.1 | 6.6 | -0.8
CC(C)(C)C(=O)OCc1nc(-c2ccc(Cl)cc2)cs1 | 0.3 | 0.9 | -1.7 | -5.6 | 91.7* | 1.3
O=[N+]([O-])/C=C/c1c(OCc2ccccc2)ccc2ccccc12 | -0.8 | . | . | . | . | .
CCC[C@@H](CN1CCC[C@H]1CN1C(N)=NC[C@H]1C(C)C)N1C[C@@H](Cc2ccccc2)N(CCCC2CCCC2)C1=N | 3.3 | 100.5* | . | 32.1 | 100.7* | 0.5
COc1cc2c3nnc(-c4ccc(F)cc4)c-3cn(Cc3ccccc3)c2cc1OC | 1.1 | . | . | + | . | 1.6
COc1ccc(S(=O)(=O)N(C)C[C@@H]2Oc3ccc(NC(=O)Cc4ccccc4)cc3C(=O)N([C@H](C)CO)C[C@H]2C)cc1 | . | . | . | . | . | 0.3
COc1ccc([N+](=O)[O-])cc1NC(=O)C(C)OC(=O)c1ccccc1C(=O)c1ccc(Cl)cc1 (configuration not stated) | 71.6* | 1.9 | -3.0 | -7.0 | -8.0 | 0.4
CN(C)C(=O)C[C@@H]1CC[C@H](NC(=O)C2CC2)[C@H](CO)O1 | . | . | . | . | . | 0.5
Oc1cccc2ccc(/C=C/c3ccccc3Br)nc12 | 0.6 | 89.9* | 4.0 | -11.7 | 91.9* | 1.4
O=C(OCC(=O)C12CC3CC(CC(C3)C1)C2)c1ccc(CO)cc1 | 0.9 | -0.5 | 24.6* | -2.4 | -0.4 | 0.6
COc1ccc(Cn2c(O)c(/C=N/NC(=O)c3cccnc3)c3ccccc3c2=O)cc1 | ? | 31.4 | 2.2 | 3.1 | 26.7 | 1.7
COc1cc(/C=C/C(=O)OCC(=O)NC(=O)NC(C)(C)C)ccc1O | 0.2 | -2.7 | -14.6 | 5.3 | -9.5 | 16.1*
CC12C=CC(=O)C=C1CCC1C2C(=O)CC2(C)C(=O)CCC12 (configuration not stated) | -1.1 | 3.8 | 7.5 | 14.3 | 4.6 | 1.8
CCOc1cc(/C=N/n2cnnc2)ccc1O | -0.8 | . | . | 1.3 | . | 16.5*
C/C(C=Nn1c(-c2ccncc2)n[nH]c1=S)=C\c1ccco1 | . | 6.4 | 7.2 | . | 5.2 | .
O=C(Nc1ccc([N+](=O)[O-])cc1Cl)c1cc(Cl)ccc1O | 9.5 | 100.9* | . | -2.3 | 100.1* | 4.3
O=C(NC(=S)Nc1ccccc1)c1cccs1 | 7.4 | 4.1 | 6.5 | 5.8 | 6.6 | -0.8
SMILES | PfHsp40 rescue | Sa RN4220 lethal | Mtb hypoxia rep | MazEF act | ugtP null kill | TcdB inh
CCC(C)Sc1cc(-c2nc3ccccn3c2NC2CCCCC2)ccc1OC (configuration not stated) | ? | 100.1* | 5.7 | -5.4 | 98.8* | -0.6
Clc1c(Cl)c(Cl)c2n[nH]nc2c1Cl | 59.0* | 68.8 | 3.7 | 1.6 | 62.1 | -4.3
CN1C(=O)c2cc(NS(C)(=O)=O)ccc2OC[C@H]2O[C@@H](CC(=O)NCc3ccc(-c4ccccc4)cc3)CC[C@H]21 | . | . | . | . | . | 0.5
CCn1nc(-c2ccccc2)nc2c(=O)n(C)c(=O)nc1-2 | 10.7 | 94.9* | -5.0 | -82.3 | 99.9* | .
COCC(=O)N1CC[C@@H]2[C@H]1c1cc(-c3cccc(OC)c3)ccc1N(C)[C@H]2CO | . | . | . | . | . | 13.5*
Cc1ccccc1CNc1ccc(C(CC(N)=O)NC(=O)c2ccc(Br)cc2)cc1[N+](=O)[O-] (configuration not stated) | 0.7 | . | . | 81.4* | . | -0.8
